# Only some compounds are listed: those with a hit (about 3.5% of all), similar ones and a draw of the others.
# Mcl1 Noxa PPI: disrupts binding of human Mcl-1 to Noxa peptide; TR-FRET Mcl-1/Noxa peptide binding, 2 h; inhibition, % at 21.7 µM; actives 1.5% (n = 220,000);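 active = compounds that cut the protein-peptide binding signal by more than 50% relative to plate controls in a single-dose test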;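 also: His-tagged Mcl-1 with rhodamine Noxa BH3 peptide and terbium anti-His antibody; 0% = Mcl-1 plus Noxa peptide wells and 100% = peptide-only wells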
# Target sequence (Q07820 whole entry, looked up): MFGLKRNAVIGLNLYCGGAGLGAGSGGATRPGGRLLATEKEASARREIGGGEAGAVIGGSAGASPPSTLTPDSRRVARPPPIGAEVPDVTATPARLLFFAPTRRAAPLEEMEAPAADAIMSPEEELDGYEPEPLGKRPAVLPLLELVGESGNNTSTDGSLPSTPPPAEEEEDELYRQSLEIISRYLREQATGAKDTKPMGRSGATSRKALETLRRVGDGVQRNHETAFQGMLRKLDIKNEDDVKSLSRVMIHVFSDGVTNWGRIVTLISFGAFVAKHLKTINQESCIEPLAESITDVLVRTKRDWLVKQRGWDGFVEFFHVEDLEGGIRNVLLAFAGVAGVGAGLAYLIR
# eIF4E-4G inh: inhibitors of eIF4E and eIF4G interaction in translation initiation; inhibition, % at 21.7 µM; AID 782; TR-FRET eIF4E-eIF4GI(517-606) binding, 2 h; P63073+Q04637; actives 0.37% (n = 220,000);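 active = inhibition above about 30%, limit read from the data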;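 also: 0% = full FRET control wells and 100% = background wells lacking eIF4GI fragment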
# Mcl1-Bid inh: Mcl-1/Bid interaction inhibition; Q07820; TR-FRET Mcl-1/Bid-Dy647 peptide binding, 1536-well; inhibition, % at 21.7 µM; actives 0.97% (n = 220,000); AID 1021;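 active = compounds that cut the binding signal by more than half at the single screening dose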;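 also: His-tagged Mcl-1 with europium anti-His antibody binding Bid BH3 peptide; 0% = Mcl-1 plus peptide wells and 100% = peptide-only wells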
# Hck Nef HTS: inhibitors of human Hck kinase activated by Nef; P08631; Recombinant Hck-YEEI plus Nef, Z-Lyte FRET kinase assay; inhibition, % at 20 µM; actives 0.68% (n = 220,000);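 active = Hck-Nef kinase inhibition above about 50%, limit read from the data; inactive = inhibition below that limit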;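 also: 0% = DMSO with Hck plus Nef and 100% = Hck alone without Nef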
# Bim-Mcl-1: inhibitors of Bim-Mcl-1 interaction, human; actives 0.1% (n = 190,000); Q07820; AID 1009; Bead-based flow cytometry, Bim peptide-Mcl-1 binding; inhibition, % at 10 µM; in the data active = inhibition above about 40%;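 also: 0% = no compound tracer wells and 100% = peptide blocker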
# 14-3-3 Bad inh: disrupts binding of bovine 14-3-3 zeta to phospho-Bad peptide; TR-FRET 14-3-3zeta/Dy647-pBad peptide displacement, 1 h; actives 0.71% (n = 220,000); P63103; inhibition, % at 21.7 µM;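 active = inhibition above about 70%, limit read from the data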;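 also: 0% = full 14-3-3 plus peptide FRET controls and 100% = background without 14-3-3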
# Target sequence (P63103 whole entry, looked up): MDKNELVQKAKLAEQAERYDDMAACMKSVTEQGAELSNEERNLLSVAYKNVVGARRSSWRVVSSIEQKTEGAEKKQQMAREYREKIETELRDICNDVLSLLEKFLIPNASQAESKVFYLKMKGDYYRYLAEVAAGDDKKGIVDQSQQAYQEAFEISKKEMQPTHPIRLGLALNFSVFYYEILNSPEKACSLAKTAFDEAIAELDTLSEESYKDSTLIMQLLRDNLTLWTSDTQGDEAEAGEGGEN
# The depositor's hits bear a star; x = no result shown; [ ] = dose if it differs, or a comment.
SMILES,Mcl1 Noxa PPI,eIF4E-4G inh,Mcl1-Bid inh,Hck Nef HTS,Bim-Mcl-1,14-3-3 Bad inh
Oc1ccc(NCc2ccccc2OCc2ccccc2F)cc1,-12.4,2.3,-37.6,8.9,-2.0,2.5
COc1cc(-c2nnc(SCC(=O)N(C)C3CCS(=O)(=O)C3)o2)cc(OC)c1OC (stereo not drawn),-2.2,-3.4,-10.3,18.6,-2.0,-3.6
O=C(CSCc1c(Cl)cccc1Cl)Nc1ccc2c(c1)OCCO2,5.9,-2.0,-10.9,3.3,0.0,-8.1
Cc1ccc2nc(/C(C#N)=C\c3cc(O)ccc3[N+](=O)[O-])[nH]c2c1,21.2,2.5,-36.9,-6.2,0.0,9.4
COC(=O)c1ccc(Oc2nc(NC(C)C)nc(N(C)C)n2)cc1,2.7,-3.9,-3.3,10.0,0.0,-6.9
COc1cc(OC)nc(Oc2ccccc2C(=O)Oc2cccc(C)c2)n1,-7.4,5.5,53.2*,0.5,-7.0,23.7
COc1ccc(-c2cc(-c3ccccc3)c(C#N)c(S(C)(=O)=O)n2)cc1,-6.7,-5.1,-8.8,-10.0,0.0,1.8
COC(=O)CCCC1=CC2=C(c3ccccc3)C(=O)C(C)(OC(=O)C3CCCC3)C(=O)C2=CN1CC1CC1 (stereo not drawn),6.7,89.4*,-94.1,29.1,x,-2.8
O=c1nc2c(O)cccn2c2c1c(=O)[nH]c1ccccc12,60.6*,8.8,-83.4,-4.7,21.0,2.4
O=CN1CCN(C(=O)c2ccccc2F)CC1,-7.0,-3.0,-3.9,-1.0,-4.0,-2.8
Cc1cc(C)cc(C(=O)Nc2ccc(NC(=O)Cc3ccccc3)cc2)c1,16.4,-0.3,-45.9,9.0,1.0,-5.8
Cc1c(N/N=C(\C#N)C(=O)c2ccc(Cl)cc2)c(=O)n(-c2ccccc2)n1C,-24.4,2.4,-38.6,-4.4,0.0,-0.7
O=C(CCC1CCCN(C(=O)CCC(F)(F)F)C1)NCc1ccc(F)c(F)c1 (stereo not drawn),52.6*,-2.6,12.3,16.6,-1.0,11.4
CCOC(=O)C1CCCN(C(=O)Cn2sc3nc(C)cc(C)c3c2=O)C1 (stereo not drawn),56.5*,-3.5,-22.4,-2.0,-5.0,0.2
CC(C)C(=O)Nc1ccc(NC(=O)c2ccc([N+](=O)[O-])cc2Cl)cc1,-3.8,0.5,-6.5,-0.4,-4.0,-13.6
CCN(CC)CCn1nc2c3c(cccc3c1=O)-c1ccccc1-2,69.7*,1.9,-3.1,-9.4,-1.0,5.2
Cc1cc(C)nc(N2CCCC(C(=O)NCC(c3ccccc3)c3ccccc3)C2)n1 (stereo not drawn),7.9,5.2,-7.6,-0.2,1.0,-4.0
Cc1cc(/C=C2/C(=N)N3C(=NC2=O)SN=C3S(C)(=O)=O)c(C)n1-c1ccccc1F,13.9,31.4*,-1.2,30.4,0.0,-16.0
COCC(=O)N1CCN(c2nc3ccccc3o2)CC1,-36.6,2.9,-7.3,22.9,-1.0,-0.1
CCCc1cc2c(=O)c(-c3nc4ccccc4s3)c(COCC(=O)O)oc2cc1O,72.9*,5.5,2.3,41.5,1.0,-13.7
N#C/C(=N\Nc1ccc(Cl)cc1)C(=O)c1ccccc1,16.4,61.9*[fluorescence artefact?],6.7,-3.7,5.0,4.6
CCC(=O)Nc1c(S(=O)(=O)c2ccc(C)cc2)c2nc3ccccc3nc2n1C(C)c1ccccc1 (stereo not drawn),23.2,1.4,34.6,12.2,-4.0,-1.4
CCc1ccc2nc(N3C(=O)C(O)=C(C(=O)c4ccco4)C3c3cccs3)sc2c1 (stereo not drawn),53.0*,-6.9,19.1,4.9,1.0,2.8
O=c1c(Cl)c(O)c2cccc3c4ccccc4n1c23,65.5*,8.7,17.9,10.7,-3.0,28.3
C=CCNC(=O)c1cc2cccc(OC)c2oc1=O,1.4,-2.6,2.4,-3.5,-25.0,-3.7
SMILES,Mcl1 Noxa PPI,eIF4E-4G inh,Mcl1-Bid inh,Hck Nef HTS,Bim-Mcl-1,14-3-3 Bad inh
Cc1ccc(C(=O)/C=C\NCc2ccccc2)cc1,1.6,-3.8,-39.6,7.8,-5.0,-8.8
Cc1ccc(S(=O)(=O)C(C#N)=C2N(C)c3ccccc3N2C)cc1,1.8,-4.5,-35.1,5.6,7.0,-1.7
Cn1c(SCC(=O)N/N=C/c2ccc([N+](=O)[O-])s2)nnc1-c1ccc(Cl)cc1,-31.4,4.5,-12.0,3.6,-5.0,-8.2
COc1ccc2cc3c(N)nn(C(=O)c4ccccc4[N+](=O)[O-])c3nc2c1,27.0,-0.2,-5.3,1.2,0.0,-9.1
CCOC(=O)c1c(N)sc(N)c1C(=O)OCC,69.1*,2.9,-28.2,11.0,-5.0,3.5
CCc1nnc(NC(=O)c2cc(-c3ccco3)nc3ccccc23)s1,82.1*,23.6,-31.4,-1.8,1.0,-0.4
Cc1ccc(/C=N/NC(=O)c2cc3c(ccc4ccccc43)o2)cc1[N+](=O)[O-],25.6,-11.7,75.7*,6.3,0.0,67.4
CCOC(=O)c1c(C)[nH]c(C(=O)CSc2nc3ccccc3o2)c1C,69.1*,5.1,-7.1,0.8,-1.0,-15.0
Cc1ccc(CN2CCN(CC3CC4C=CC3C4)CC2)cc1 (stereo not drawn),13.1,11.5,43.5,0.9,0.0,72.3*
COC(=O)c1ccccc1NC(=O)CSCC(=O)Nc1ccccc1,30.8,-7.4,-15.0,0.3,0.0,-3.3
CC1Cc2ccccc2N1C(=O)CNCCCN(C)C (stereo not drawn),14.4,-1.7,47.4,4.9,0.0,76.5*
Cc1ccc(S(=O)(=O)c2c(N)n(CCC(C)C)c3nc4ccccc4nc23)cc1,-19.4,1.8,-9.5,21.6,-6.0,8.7
COc1ccc(-n2nnnc2SCC(=O)c2cccc(OC)c2)cc1,0.0,-1.3,7.1,-0.1,-2.0,-8.2
NS(=O)(=O)c1ccc(NC(=O)c2ccc(-c3ccccc3)cc2)cc1,-63.2,14.6,27.6,42.2,5.0,25.6
CCN1CC(CN(C)Cc2nc(-c3ccc(OC)c4ccccc34)oc2C)CC1=O (stereo not drawn),16.1,0.3,-37.8,24.2,7.0,-6.4
CC(=O)N(CN1C(=O)CCC1=O)c1ccc(Cl)c(Cl)c1,-0.6,-3.5,-12.2,-19.8,-2.0,81.7*
Clc1ccccc1OCc1nn2c(-c3ccncc3)nnc2s1,3.6,4.5,6.2,5.4,-2.0,8.8
C/C(N)=C(/C#N)C(=O)COC(=O)c1oc2ccccc2c1COC(C)C,7.8,2.3,-29.1,19.7,0.0,-1.8
Cc1ccc2c(c1)NC(=O)c1cc([N+](=O)[O-])ccc1O2,7.8,-1.7,-0.5,24.6,0.0,5.3
CCOC(=O)c1cc2ccc(OC(=O)c3ccco3)cc2oc1=O,-64.8,4.8,44.0,136.2*,-1.0,19.0
Cc1cc(/C=C2/C(=O)NN(c3ccccc3)C2=O)c(C)n1-c1ccc(O)cc1,14.3,-6.6,-30.6,3.0,-2.0,-11.4
Oc1ccc(-c2csc(Nc3ncccn3)n2)cc1O,86.9*,-1.5,-47.5,37.2,0.0,-7.4
C=C(C(=O)O)C1CCC2(C)CCCC(C)(O)C2C1 (stereo not drawn),16.2,-16.1,-32.9,31.5,x,5.0
CCOC(=O)c1c(-c2ccc(C)o2)csc1NC(=O)CN1CCN(CC)CC1,19.2,-2.2,-21.2,0.9,1.0,71.0*

# Screens deposited in PubChem by several laboratories.
